Compound activity (PubChem)
RORgamma inh: inhibitors of mouse ROR gamma transcriptional activity. AID 2551. 310,000 tested, 5.4% active. Drosophila S2 Gal4-RORgamma UAS-luciferase reporter, 20 h. Potency, µM (titrated, usually from 53.6 µM), hits mostly inhibitors; also: nearly all actives have a fitted effect of over 60% in size
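Stable Schneider cell line, Gal4 DNA-binding domain fused to ROR gamma, UAS-luciferase. Cmpd 1 hr RT → CuSO4 700 uM final → 20 hr RT → luciferase reagent 10 min → luminescence.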
TDP1 block: inhibitors of human tyrosyl-DNA phosphodiesterase TDP1; Q9NUW8; Potency, µM (doses to about 130 µM), actives largely listed as inhibitors; AID 485290; 350,000 tested, 0.28% active; recombinant TDP1, AlphaScreen DNA substrate cleavage; also: nearly all actives have a fitted effect of over 40% in size
Target sequence (Q9NUW8 whole entry, looked up): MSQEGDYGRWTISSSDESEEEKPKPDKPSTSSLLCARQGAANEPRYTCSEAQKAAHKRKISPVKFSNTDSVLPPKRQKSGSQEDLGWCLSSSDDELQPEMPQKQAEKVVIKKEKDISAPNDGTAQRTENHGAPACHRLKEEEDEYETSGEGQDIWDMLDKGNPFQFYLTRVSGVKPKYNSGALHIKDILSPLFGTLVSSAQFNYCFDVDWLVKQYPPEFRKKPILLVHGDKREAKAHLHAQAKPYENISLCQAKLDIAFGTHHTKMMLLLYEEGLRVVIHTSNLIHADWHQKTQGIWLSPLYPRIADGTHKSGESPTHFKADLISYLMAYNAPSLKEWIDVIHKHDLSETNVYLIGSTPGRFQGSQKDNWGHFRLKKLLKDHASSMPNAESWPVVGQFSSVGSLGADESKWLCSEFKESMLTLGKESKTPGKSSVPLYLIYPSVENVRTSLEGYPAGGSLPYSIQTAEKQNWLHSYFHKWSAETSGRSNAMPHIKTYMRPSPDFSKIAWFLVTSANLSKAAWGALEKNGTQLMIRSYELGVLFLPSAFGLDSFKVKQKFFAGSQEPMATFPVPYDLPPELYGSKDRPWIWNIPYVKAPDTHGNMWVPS
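Steps: enzyme plus compound, 15 min RT; add biotin/phosphotyrosine-FITC oligonucleotide (15 nM final), react 5 min; add donor/acceptor beads (10 ug/ml final), 10 min; read AlphaScreen. Tdp1 at 1 nM final.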
DT40 TDP1 no CPT: qHTS for Inhibitors of human tyrosyl-DNA phosphodiesterase 1 (TDP1): qHTS in cells in absence of CPT; 420,000 tested, 15% active; AID 686978, 2013; DT40 Tdp1-/- hTDP1 cells, no CPT, ATP luminescence, 48 h; Potency, µM (titrated, usually from 46.2 µM), usual class: inhibitors; also: nearly all actives have a fitted effect of over 55% in size
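Growth of hTDP1-complemented DT40 Tdp1-knockout cells is measured by ATP luminescence after at least 48 hr compound exposure at 37 °C, with DMSO substituting for the 20 nM CPT used in the parallel screen.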
Gal4-VP16 FLuc: inhibits Gal4-VP16 luciferase reporter, ROR gamma counter-screen; Potency, µM (top dose mostly 53.6 µM), hits mostly inhibitors; 310,000 tested, 3.5% active; Drosophila S2 Gal4-VP16 UAS-luciferase, luminescence, 20 h;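 also: Gal4-VP16 expression switched on by copper sulfate through the metallothionein promoter; nearly all actives have a fitted effect of over 50% in size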
TDP1 cell CPT: growth inhibition of DT40 Tdp1-/-;hTDP1 cells with camptothecin (screen for TDP1 inhibitors); chicken DT40 Tdp1-/-;hTDP1 cells + 20 nM CPT, ATP luminescence, 48 h; 420,000 tested, 12% active; AID 686979; Potency, µM (doses to about 46.2 µM), most hits filed as inhibitors; also: nearly all actives have a fitted effect of over 55% in size
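Cell growth measured by CellTiter-Glo luminescence after a minimum 48 h, 37 C compound exposure with 20 nM CPT in Tdp1-knockout DT40 cells stably expressing hTDP1, seeded 400/well; qHTS titration format.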
Large screens that a line does not name were inactive. Sampled rows, rich in hits. Any-hit rate of the full collection: about 19%. Calls follow the shape of the dose curve; as a rule, active = well fitted curve in the direction sought with a large enough effect; inconclusive = small, poorly fitted or top-dose-only effect, or another doubt; inactive = no such curve, though single readings can be large; an effect the other way counts as inactive or inconclusive.

CCC(CC)C(=O)N(C)c1c(C)nc2c(OCc3ccc(Cl)cc3)cccn12	DT40 TDP1 no CPT inconclusive, TDP1 cell CPT 8.2µM (no result: RORgamma inh, TDP1 block, Gal4-VP16 FLuc)
CCCCN(C)CCCNC(=O)c1cc(=O)[nH]c2ccc(S(=O)(=O)N3CCCCC3)cc12	none (no result: RORgamma inh, Gal4-VP16 FLuc)
CCOC(=O)/C(C#N)=C1/C=CN(Cc2ccccc2)C=N1	none
C=CCn1c(=O)c2c(nc3n2CCCN3CCc2ccccc2)n(C)c1=O	none
CC1(C(=O)Nc2ccc3c(c2)OCO3)CCN1C(=O)Cc1cc(F)ccc1F (configuration not stated)	none (no result: RORgamma inh, TDP1 block, Gal4-VP16 FLuc)
Cc1ccc(-n2ncc3c(NCCCN4CCOCC4)ncnc32)cc1Cl	TDP1 cell CPT inconclusive (no result: RORgamma inh, Gal4-VP16 FLuc)
CCOC(=O)c1c(C)nc2sc3c(=O)n(-c4ccc(C(C)=O)cc4)cnc3c2c1-c1ccc(OC)cc1	DT40 TDP1 no CPT 16µM
CCOC(=O)c1c(NC(=S)Nc2ccccc2)sc2c1CC(C)(C)SC2	RORgamma inh 2.8µM, DT40 TDP1 no CPT inconclusive, Gal4-VP16 FLuc 4µM, TDP1 cell CPT 16µM
Cn1c(=O)c2c(nc(SCCN3CCOCC3)n2Cc2ccccc2)n(C)c1=O	RORgamma inh inconclusive
O=C(NCCCN1CCN(c2ccc(F)cc2)CC1)c1sc2ncccc2c1-n1cccc1	DT40 TDP1 no CPT inconclusive, TDP1 cell CPT 16µM (no result: RORgamma inh, Gal4-VP16 FLuc)
CCOC(=O)c1c(C)nc2sc3c(c2c1-c1ccc(OC)cc1)NC(c1ccccc1)NC3=O (configuration not stated)	RORgamma inh inconclusive, DT40 TDP1 no CPT 18µM, TDP1 cell CPT inconclusive
CC(C)OCC(O)CN1CCN(CCN2C(=O)c3cccc4cccc(c34)C2=O)CC1 (configuration not stated)	DT40 TDP1 no CPT inconclusive
O=C(N/N=C/c1coc2ccccc2c1=O)c1cccc([N+](=O)[O-])c1	none
COc1ccccc1N1CCN(C(=O)c2ccc(CS(=O)c3ccccc3C)o2)CC1 (configuration not stated)	DT40 TDP1 no CPT 13µM, TDP1 cell CPT 12µM (no result: RORgamma inh, Gal4-VP16 FLuc)
CCOC(=O)C1=C(C)Nc2sc(C(=O)c3ccc(F)cc3)c(N)c2C1c1ccc(C(=O)OC)cc1 (configuration not stated)	DT40 TDP1 no CPT 12µM, TDP1 cell CPT 18µM
CCOc1ccccc1CN1CCN(Cc2cc(=O)c3ccccc3[nH]2)CC1CCO (configuration not stated)	DT40 TDP1 no CPT inconclusive, TDP1 cell CPT inconclusive (no result: TDP1 block)
Cc1ccc(NC(=O)CN(C)S(=O)(=O)c2cccc3nsnc23)cc1	none
O=S(=O)(c1ccc(-c2cnc(C3CC3)o2)cc1)N1CCN(c2ccc(F)cc2)CC1	DT40 TDP1 no CPT 0.411µM, TDP1 cell CPT 0.92µM (no result: RORgamma inh, Gal4-VP16 FLuc)
CCC1CCCCN1c1nc(-c2ccncc2)nc2ccccc12 (configuration not stated)	RORgamma inh inconclusive, DT40 TDP1 no CPT inconclusive, TDP1 cell CPT 29.1µM
CCOC(=O)c1c(NC(=O)CCN2C(=O)c3cccc([N+](=O)[O-])c3C2=O)sc(C(=O)OC(C)C)c1C	DT40 TDP1 no CPT inconclusive, TDP1 cell CPT inconclusive
COc1ccc(NC(=O)Cn2c(SCc3ccc(F)cc3)nc3cccnc32)c(OC)c1	DT40 TDP1 no CPT 21µM, TDP1 cell CPT inconclusive (no result: RORgamma inh, Gal4-VP16 FLuc)
COc1ccc(C(=O)NC2CC2)cc1OC1CCN(Cc2ccccc2)CC1	none
CSc1ccc(S(=O)(=O)NCC(=O)OCC(=O)N2CC(C)CC(C)C2)cc1[N+](=O)[O-] (configuration not stated)	none (no result: RORgamma inh, Gal4-VP16 FLuc)
CS(=O)(=O)c1ccc(-c2ccc3c(c2)CC(CNC(=O)C2(N4CCOCC4)CCCCC2)O3)cc1 (configuration not stated)	DT40 TDP1 no CPT 16µM (no result: RORgamma inh, TDP1 block, Gal4-VP16 FLuc)
COc1cc(C(=O)N/N=C(\C)Cc2ccccc2)cc(OC)c1OC	RORgamma inh inconclusive
CC(C)C[C@H]1CNC(=O)C(=O)N1C[C@@H]1CCCN1C[C@H](Cc1ccccc1)N1C[C@H](Cc2ccccc2)N(CC2CCCCC2)C(=O)C1=O	TDP1 cell CPT inconclusive (no result: RORgamma inh, TDP1 block, Gal4-VP16 FLuc)
C=CCOc1c(Cl)cc(CNc2nccs2)cc1OC	RORgamma inh 5.6µM, Gal4-VP16 FLuc inconclusive
CCN(CC)c1ccc(C(=O)N/N=C(\C)c2ccc(OC)c(OC)c2)cc1	DT40 TDP1 no CPT 25.9µM
Cc1ccc(-c2cc(-c3ccccc3)c(C#N)c(SCC(O)CS(=O)(=O)Cc3ccccc3)n2)cc1 (configuration not stated)	DT40 TDP1 no CPT inconclusive, TDP1 cell CPT inconclusive (no result: RORgamma inh, Gal4-VP16 FLuc)
COc1ccccc1OCC(=O)N1CC2(C)CC1CC(C)(C)C2 (configuration not stated)	DT40 TDP1 no CPT inconclusive, TDP1 cell CPT inconclusive
CC(=O)c1cccc(NC(=O)C2CCCN2S(=O)(=O)c2ccccc2C(F)(F)F)c1 (configuration not stated)	none (no result: RORgamma inh, TDP1 block, Gal4-VP16 FLuc)
N/C(=N\N=C\c1ccnc2ccccc12)SC1CC(=O)N(c2ccc(Br)cc2)C1=O (configuration not stated)	DT40 TDP1 no CPT 14.6µM, TDP1 cell CPT inconclusive
Clc1nssc1=Nc1ccc(Br)cc1	RORgamma inh inconclusive, DT40 TDP1 no CPT 13µM, Gal4-VP16 FLuc inconclusive, TDP1 cell CPT 10µM
O=C(Cn1nc(Cc2ccncc2)c2ccccc2c1=O)N1CCN(C(=O)c2ccco2)CC1	none
